Results on 40 compounds are retold here after PubChem BioAssay (Tox21).

Where “and” joins values, the source holds several entries; their conditions need not be identical. Equal values may be shown once. Records with an inconclusive call do not appear. Entries that show only a call come without a potency. A structure can be active in one record and inactive in another. Calls of active or inactive are those of the source. Calls come from the whole dose curve.
Potency is the fitted concentration of half-maximal effect.

The test can be described thus: qHTS assay to identify small molecule agonists of H2AX - cell viability counter screen (AID 1224847). For activity change, negative = cytotoxicity: top concentration of the series differs between compounds. Note: nearly all actives have a fitted effect of over 30% in size. The conditions noted are these: CHO-K1 viability, CellTiter-Glo luminescence, 3 h; series mostly up to 154 µM; activity change, negative = cytotoxicity: at the top concentration. An excerpt:
National Center for Advancing Translational Sciences [NCATS]
NIH Chemical Genomics Center [NCGC]
U.S. Environmental Protection Agency [EPA]
National Institutes of Environmental Health Sciences [NIEHS]
National Toxicology Program [NTP]
U.S. Food and Drug Administration [FDA]
HTRF phospho-H2AX (Ser139) assay (Cisbio Bioassays, US) enables the quantitative detection of the histone variant H2AX when phosphorylated on serine 139. When double-stranded DNA breaks, either by ionizing radiation or endogenous physiological processes, H2AX becomes phosphorylated at Ser139. This phospho-Ser139 serves as a sensitive biomarker for the detection of such breaks, localizing the site of DNA repair. So, HTRF phospho-H2AX Ser139 is a pertinent assay to study genome stability, the cell cycle, DNA repair, and it serves as a biomarker for cancer, and to understand aging. Wild type CHO-K1 cells were used to identify the inducers of Phospho-H2AX Ser 139 from the Tox21 compound collections. Also cytotoxicity of the Tox21 10K compound library against the CHO-K1 cell line was tested by measuring the cell viability using CellTiter-Glo assay (Promega, Madison, WI).
Tox21 Assay Protocol Summary:
The CHO-K1 cells suspended in culture medium containing 10% FBS were dispensed at 1000 cells/ 3 ul/well in 1536-well white wall/solid bottom plates (Greiner Bio-One North America, NC) using a Multidrop Combi (Thermo Fisher Scientific Inc., Waltham, MA). After the assay plates were incubated at 37C overnight, 23 nl of compounds at 15 concentrations (from 5-48 columns) or positive control (from 1 to 4 columns) were transferred to the assay plates using a Pintool station (Wako, San Diego, CA) into each well resulting in a final DMSO concentration of 0.76%. After 3hr incubation at 37C, 3 uL/well CellTiter-Glo luminescent cell viability reagent (Promega Corporation, Madison, WI) was added using a Flying Reagent Dispenser (FRD) (Aurora Discovery, CA). After incubation at room temperature for 30 min, the luminescence intensity was read using a ViewLux plate reader (PerkinElmer, Waltham, MA).
On the technique in general: Quantitative high-throughput screening tests each substance at several concentrations.
For `OCCNCCO`, the Potency result was “inactive”. Take `CC(=O)O[C@]1(C(C)=O)CC[C@H]2[C@@H]3C=C(C)C4=CC(=O)CC[C@]4(C)[C@H]3CC[C@@]21C`: the “activity change, negative = cytotoxicity” value was -0.131% [at 70.9 µM] (inactive).

Regarding `CN(Cc1cnc2nc(N)nc(N)c2n1)c1ccc(C(=O)N[C@@H](CCC(=O)O)C(=O)O)cc1`, the Potency is 636 nM (active) and 1.1 µM (active). With `Oc1c(Cl)ccc(Cl)c1Cl`, the Potency entry is “inactive”. Same read-out and setting: under `CCCCCCCCCCC(CO)CCCCCCCC` (stereo not given) stands “inactive”; under `COC(=O)c1ccc(C)cc1`, “inactive”. Regarding `Nc1ccc2c(c1)C(=O)c1ccccc1C2=O`, the Potency was 98.9 µM (active) and inactive. `C1CN(SSN2CCOCC2)CCO1`: the “activity change, negative = cytotoxicity” value was -2.5% (inactive). Take `C[C@]12C=CC(=O)C=C1CC[C@H]1[C@@H]3C[C@@H](O)[C@](O)(C(=O)CO)[C@@]3(C)C[C@H](O)[C@@]12F`: the Potency result was “inactive”.

In the case of `C=C[Si](OCCOC)(OCCOC)OCCOC`, the Potency entry is “inactive”. Regarding `ClC/C=C/CCl`, the Potency result was “inactive”. As to `C=CC(C)(O)CCC=C(C)C` (stereo not given), the Potency entry is “inactive”.

Take `Cc1ccc(N)c([N+](=O)[O-])c1`: the Potency result was “inactive”.

For `CN(C)/N=N/c1nc[nH]c1C(N)=O`, the Potency entry is “inactive”. For `Cc1ccc(C(C)(C)C)c(O)c1`, the Potency was 97.5 µM (active) and 89.8 µM (active).

In the case of `c1ccc2ncccc2c1`, the Potency result is “inactive”. As for `C=CCNCC=C`, the Potency entry is “inactive”.

For the compound `NC[C@H](O)c1ccc(O)c(O)c1`, the Potency entry was “inactive”. As for `COc1ccc(-c2coc3cc(O)cc(O)c3c2=O)cc1`, the Potency was 36 µM (active). With `CC1(C)NC(=O)N(c2ccc([N+](=O)[O-])c(C(F)(F)F)c2)C1=O`, the Potency is 28.4 µM (active) and inactive. The same measure, in the same setting: under `C=C[C@H]1CN2CC[C@H]1C[C@H]2[C@H](O)c1ccnc2ccc(OC)cc12` stands “inactive”; under `C=CC(=O)OCCCC`, “inactive”. In the case of `CC(C)=CCO`, the Potency entry is “inactive”. On the same count and under the same terms, to `C[N+](C)(C)CCO` belongs “inactive”. Same read-out and setting: under `CC/C=C\C/C=C\C/C=C\CCCCCCCC(=O)O` stands “inactive”. On the same count and under the same terms, to `Cc1ccc2c(c1)C(=O)OC2=O` belongs “inactive”; to `CCCCCC1C(=O)CCC1CC(=O)OC` (stereo not given), “inactive”; to `CC[C@]12CCCN3CCc4c(n(c5ccccc45)[C@@](O)(C(=O)OC)C1)[C@@H]32`, “inactive”. `CN1CCOCC1`: the Potency result was “inactive”. With `CC(C)(C)c1cccc(C(C)(C)C)c1O`, the Potency result is “inactive”. On the same count and under the same terms, under `CCc1cccc2c3c([nH]c12)C(CC)(CC(=O)O)OCC3` (stereo not given) stands “inactive”; under `CC1(C)C(C=C(Cl)Cl)C1C(=O)OCc1cccc(Oc2ccccc2)c1` (stereo not given), “inactive”.

As for `CCO[Si](CCCNC(N)=O)(OCC)OCC`, the Potency entry is “inactive”. In the case of `O=C(O)c1ccc(O)cc1`, the Potency entry was “inactive”. The same measure, in the same setting: to `CC(=O)O[C@]1(C(C)=O)CC[C@H]2[C@@H]3C=C(Cl)C4=CC(=O)CC[C@]4(C)[C@H]3CC[C@@]21C` belongs 101 µM (active) and inactive. `Brc1nc2ccccc2s1`: the Potency result was “inactive”. Take `CC(=O)Oc1ccc(C(c2ccc(OC(C)=O)cc2)c2ccccn2)cc1`: the Potency result was “inactive”. As for `[O-]/[N+](=N\O)c1ccccc1`, the Potency result was “inactive”. Turning to `CC/C(=C(/CC)c1ccc(O)cc1)c1ccc(O)cc1`, the Potency is 112 µM (active) and inactive.

Turning to `CCCCCCOCCOCCO`, the Potency entry is “inactive”.
